Screening data as filed in PubChem BioAssay.
The list is not random: actives were taken first. Their share in the collection is about 11%.
Pf growth 48h = inhibits P. falciparum growth in the first generation, 48 h. 5.9% of 310,000 active. P. falciparum luciferase growth in erythrocytes, 48 h. Potency, µM (highest dose often 28.7 µM), for inactives: at the top dose activity change, negative = inhibition, actives largely listed as inhibitors
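Compounds are pin-transferred into medium, infected erythrocytes (2% hematocrit, 0.1% parasitemia final) are added, and plates sit one parasite generation at 37 C in 5% CO2. Detection reagent is then added and luminescence measured.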
HCV inhibitor = inhibitors of hepatitis C virus infection | Huh7.5.1 HCVcc-Cre infection, luciferase reporter, 44 h | Potency, µM (titrated, usually from 41.8 µM), for the others: at the highest dose activity change, negative = inhibition, usual class: inhibitors | 3.4% of 340,000 active
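1,000 cells/well; 4 h culture; + compound; + HCVcc-Cre (~0.5 moi); 44 h; luciferase substrate, RT 15 min; read 15 sec.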
AMA1 RON2 block = inhibitors of Plasmodium falciparum AMA1-RON2 interaction. AlphaScreen AMA1-biotinylated RON2 peptide binding. 0.2% of 360,000 active. AID 720542. Potency, µM (top dose mostly 58.2 µM), for inactives: at the top dose activity change, negative = inhibition, actives largely listed as inhibitors;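 further: 0% = vehicle wells and -100% = peptide control; nearly all actives have a fitted effect of over 45% in size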
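AMA1 (3D7) with his tag at 25 nM final met compounds first, then biotinylated RON2 peptide at 25 nM; detection used donor plus acceptor beads, 10 µg/mL apiece, read by AlphaScreen after 30 min at room temperature.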
AmpC inh no detg = blocks E. coli AmpC beta-lactamase in detergent-free assay; AmpC nitrocefin hydrolysis, absorbance 480 nm, 0.0001% Triton; Potency, µM (top dose mostly 57.1 µM), inactives show at the top dose activity change, negative = inhibition, usual class: inhibitors; P00811; 0.52% of 330,000 active; AID 485341;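 further: plate controls were no compound for no effect and no enzyme for full effect; nearly all actives have a fitted effect of over 20% in size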
Target sequence (P00811 whole entry, looked up): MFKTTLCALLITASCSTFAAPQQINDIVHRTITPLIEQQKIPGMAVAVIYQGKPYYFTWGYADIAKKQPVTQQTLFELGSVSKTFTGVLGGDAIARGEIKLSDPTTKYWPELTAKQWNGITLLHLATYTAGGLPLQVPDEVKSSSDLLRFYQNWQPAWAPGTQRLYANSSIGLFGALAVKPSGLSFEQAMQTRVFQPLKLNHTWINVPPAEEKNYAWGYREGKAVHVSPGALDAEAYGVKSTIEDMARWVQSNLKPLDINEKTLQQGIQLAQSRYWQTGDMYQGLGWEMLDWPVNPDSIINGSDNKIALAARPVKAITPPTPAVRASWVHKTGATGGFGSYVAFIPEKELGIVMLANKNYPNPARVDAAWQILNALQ
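AmpC (5.3 nM in the dispensed reagent) in 20 mM phosphate pH 7.0 with 0.01% (detergent screen) or 0.0001% Triton X-100 was preincubated with compounds for 15 min at room temperature. Nitrocefin was then added from an 800 uM solution, and hydrolysis was followed at 480 nm.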
AmpC inh detg = blocks E. coli AmpC beta-lactamase in detergent assay; P00811; AmpC hydrolysis of nitrocefin, absorbance 480 nm, 0.01% Triton; Potency, µM (series often up to 114 µM), for the others: at the top dose activity change, negative = inhibition, most hits filed as inhibitors; 0.041% of 370,000 active;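 further: 0% = no-compound wells and -100% = no-enzyme wells; nearly all actives have a fitted effect of over 25% in size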
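AmpC (5.3 nM in the dispensed reagent) in 20 mM phosphate pH 7.0 with 0.01% (detergent screen) or 0.0001% Triton X-100 was preincubated with compounds for 15 min at room temperature. Nitrocefin was then added from an 800 uM solution, and hydrolysis was followed at 480 nm.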
Pf growth 96h = P. falciparum growth inhibition at 96 hours; 6.9% of 320,000 active; P. falciparum luciferase reporter growth, 96 h; Potency, µM (doses to about 28.7 µM), for inactives: at the highest dose activity change, negative = inhibition, hits mostly inhibitors
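Readout is luminescence from an integrated firefly luciferase in P. falciparum. Red cells, 2% hematocrit and 0.05% parasitemia final, were cultured with compound through two parasite generations (96 hours) at 37 C, 5% CO2.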
Numbers without * were called inactive; [ ] = remark or other dose. The call rests on the fitted dose curve; in most records, active means well fitted curve in the direction sought with a large enough effect; inconclusive means small, poorly fitted or top-dose-only effect, or another doubt; inactive means no such curve, though single readings can be large; an effect the other way counts as inactive or inconclusive. Unless noted, on the % scale 0 is the no-effect control and ±100 the full control effect; potency means the concentration at half of the fitted maximal effect.

For COc1ccc(C)cc1NC(=O)COC(=O)c1c(C)nn(-c2ccccc2)c1C the results were Pf growth 48h inconclusive, HCV inhibitor 12.6µM*, AMA1 RON2 block 9.1%, AmpC inh no detg 33.7%, AmpC inh detg -1.7% and Pf growth 96h -27.0%.
CCOC(=O)/C(C#N)=N/Nc1ccc(S(=O)(=O)N2CCc3ccccc32)cc1 was read as Pf growth 48h 13.1µM*, HCV inhibitor inconclusive, AMA1 RON2 block -19.3%, AmpC inh no detg -40.6%, AmpC inh detg -7.7% and Pf growth 96h 11.7µM*.
Cc1ccc(-n2ncc3c2CC(C)(C)CC3NC(=O)CCCN2CCCC2=O)cc1 (configuration not stated) was read as Pf growth 48h -19.0%, HCV inhibitor 3.4%, AMA1 RON2 block 1.5%, AmpC inh no detg 111.6%, AmpC inh detg -2.4% and Pf growth 96h inconclusive.
COc1ccc(CNC(=O)c2cnc3sc(N4CCC(C)CC4)nn3c2=O)c(OC)c1 was read as AmpC inh detg 3.0%.
Screening O=C(NCc1ccco1)c1ccc2ccccc2n1 returned Pf growth 48h 7.6%, HCV inhibitor -12.6%, AMA1 RON2 block 0.7%, AmpC inh no detg -10.3%, AmpC inh detg -2.1% and Pf growth 96h 10.4µM*.
`Cc1ccc(NC(=O)Cn2c(/C=C/c3ccccc3)nc3ccccc32)cc1C` gave Pf growth 48h inconclusive, HCV inhibitor -18.7%, AMA1 RON2 block -1.9%, AmpC inh no detg 8.91µM*, AmpC inh detg 3.6% and Pf growth 96h -84.3%.
For COc1cccc(N2C(=O)CN(Cc3cc(OC)c(OC)c(OC)c3)C2=S)c1 the results were Pf growth 48h 0.329µM*, HCV inhibitor -7.2%, AMA1 RON2 block -5.6%, AmpC inh no detg 28.2%, AmpC inh detg -13.5% and Pf growth 96h -8.6%.
`CN1C(=O)C2(Nc3ccccc3-c3nc4ccccc4n32)c2ccccc21` (configuration not stated) gave Pf growth 48h 8.28µM*, HCV inhibitor -6.9%, AMA1 RON2 block -2.5%, AmpC inh no detg -4.8%, AmpC inh detg -2.5% and Pf growth 96h -7.6%.
For C#CC(=O)N(c1ccc(OC)c(OC)c1)C(C(=O)NC1CCCC1)c1cccs1 (configuration not stated) the results were Pf growth 48h -12.4%, HCV inhibitor 0.316µM*, AMA1 RON2 block 2.1%, AmpC inh no detg inconclusive, AmpC inh detg 0.3% and Pf growth 96h -9.2%.
For CCC(=O)Nc1ccc(NC(=O)c2cccc3ccccc23)cc1 the results were Pf growth 48h 1.3%, HCV inhibitor -2.7%, AMA1 RON2 block 11.1%, AmpC inh no detg 0.0%, AmpC inh detg -13.6% and Pf growth 96h 7.9%.
O=C(O)c1cc(-c2cccnc2)nc2ccc(Br)cc12 was read as Pf growth 48h 17.2%, HCV inhibitor 15.5%, AMA1 RON2 block 5.6%, AmpC inh no detg -23.4%, AmpC inh detg 2.5% and Pf growth 96h 37.5%.
COc1ccccc1N1CCN(CCCNC(=O)c2cnn(-c3ccccc3)c2C2CCN(C(=O)OC(C)(C)C)CC2)CC1 was read as AmpC inh detg 1.8%.
`Nc1cc2ccncc2c2ccccc12` gave Pf growth 48h 0.117µM*, HCV inhibitor -24.7%, AMA1 RON2 block -1.5%, AmpC inh no detg -26.4%, AmpC inh detg -3.9% and Pf growth 96h inconclusive.
`CS(=O)(=O)N(CC(=O)NCCSc1ccccc1)c1cc(C(F)(F)F)ccc1Cl` gave AmpC inh detg 15.6%.
Cc1ccc(-c2c[n+](Cc3cccc(Cl)c3)c3n2CCC3)cc1 was read as Pf growth 48h inconclusive, HCV inhibitor -26.4%, AMA1 RON2 block 15.3%, AmpC inh no detg 25.7%, AmpC inh detg 1.1% and Pf growth 96h inconclusive.
Screening CCc1cccc(C)c1NC(=S)N(Cc1cccnc1)Cc1ccco1 returned Pf growth 48h inconclusive, HCV inhibitor inconclusive, AMA1 RON2 block 6.5%, AmpC inh no detg -10.7%, AmpC inh detg inconclusive and Pf growth 96h 11.7µM*.
Screening CCCCNC(=O)N1CCN(c2ccnc3cc(Cl)ccc23)CC1 returned Pf growth 48h 4.65µM*, HCV inhibitor -3.1%, AMA1 RON2 block 9.8%, AmpC inh no detg 7.2%, AmpC inh detg 1.7% and Pf growth 96h 3.7µM*.
For CCOc1ccccc1NC(=O)CC1C(=O)NCCN1C(=O)c1ccc(F)cc1 (configuration not stated) the results were AmpC inh detg 1.2%.
Screening Brc1ccc(-c2csc(N3CCOCC3)n2)cc1 returned Pf growth 48h inactive, HCV inhibitor 11.2µM*, AMA1 RON2 block -7.8%, AmpC inh no detg -13.4%, AmpC inh detg 11.2% and Pf growth 96h inconclusive.
COc1ccc(-c2csc(C3=C(O)CN(C(C)C)C3=N)n2)cc1OC was read as Pf growth 48h 10.4µM*, HCV inhibitor inconclusive, AMA1 RON2 block 7.1%, AmpC inh no detg -12.9%, AmpC inh detg 0.3% and Pf growth 96h inconclusive.
COc1cc(CCC(=O)Nc2ccc(C)c(S(=O)(=O)N3CCCCCC3)c2)cc(OC)c1OC was read as Pf growth 48h 11.7µM*, HCV inhibitor 7.94µM*, AMA1 RON2 block 0.0%, AmpC inh no detg 39.3%, AmpC inh detg inconclusive and Pf growth 96h 10.4µM*.
For COc1ccccc1NS(=O)(=O)/C=C/c1ccccc1 the results were Pf growth 48h -6.3%, HCV inhibitor -0.1%, AMA1 RON2 block -5.9%, AmpC inh no detg -6.3%, AmpC inh detg 6.1% and Pf growth 96h 8.28µM*.
`COc1ccccc1NC(=O)CCCOc1cc(=O)n(C)c2ccccc12` gave AmpC inh detg -12.5%.
`Cc1cc(C)nc(NC(N)=NCCc2c[nH]c3ccccc23)n1` gave Pf growth 48h inconclusive, HCV inhibitor 10µM*, AMA1 RON2 block -4.2%, AmpC inh no detg -51.2%, AmpC inh detg -4.9% and Pf growth 96h 21.9%.
For Cc1cc(C)n(CCc2nc(-c3ccco3)cs2)n1 the results were HCV inhibitor -1.6%, AMA1 RON2 block -5.3%, AmpC inh no detg -15.3%, AmpC inh detg inconclusive and Pf growth 96h -38.5%.
For COc1ccc(CNC(=O)C2CCN(c3nn4c(=O)cc(C)nc4s3)CC2)cc1 the results were Pf growth 48h -13.1%, HCV inhibitor 12.0%, AMA1 RON2 block 4.7%, AmpC inh no detg 27.3%, AmpC inh detg -2.4% and Pf growth 96h inconclusive.
